Assay [1] has as its system Plasmodium falciparum Sir2 (PF13_0152, Sir2A). The assay is described as follows: pfSir2 binders on small-molecule microarrays, primary screen, biochemical, small-molecule microarray, 635 nm fluorescence (AID 1098).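 Further: score merges spot fluorescence intensity with its signal-to-noise ratio.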 The note with it: small-molecule microarray binding, fluorescence 635 nm; higher = more signal.
The nature of assay [2]: small-molecule microarray binders of probe aDKK1, primary screen, biochemical, biotinylated probe, 635/667 nm fluorescence (AID 1099).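 Further: score merges 667nm spot fluorescence with signal to noise across triplicate slides.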 The note with it: higher = more signal.
Assay [3] can be described thus: small-molecule microarray binders of probe aCHRDL2, primary screen, biochemical, biotinylated probe, 635/667 nm fluorescence (AID 1100). Particulars: higher = more signal.
Assay [4] in a line: splicing luciferase reporter signal modulators, primary screen, spliceosome inhibition project, cell-based, HEK293, splice +/- reporter (AID 1101).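 Further: HEK293 cells carrying a splicing-competent luciferase reporter gene; test concentration not given here.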 Particulars: luminescence, 24 h, higher = more signal, called active from +8 up or from −8 down. In general terms: In a reporter assay the amount or activity of a reporter protein is the signal.
Assay [5] concerns the target Fibroblast growth factor 10 (Homo sapiens) (UniProt O15520). The assay can be described thus: FGF10 binders on small-molecule microarrays, primary screen, biochemical, small-molecule microarray, 635 nm fluorescence (AID 1102). The note with it: FGF10 binding, fluorescence 635 nm, higher = more signal.
The test system of assay [6] is glycogen synthase kinase-3 (GSK3A per assay name; protocol says GSK3B). The assay is described as follows: GSK3 binders on small-molecule microarrays, primary screen, biochemical, small-molecule microarray, 635 nm fluorescence, GSK3A (AID 1103). Further: the record names both GSK3A and GSK3B. Particulars: small-molecule microarray binding, fluorescence 635 nm; higher = more signal.
In assay [7] the target is Epidermal growth factor receptor (Homo sapiens) (UniProt P00533). The assay is described as follows: EGFR binders on small-molecule microarrays, primary screen, biochemical, small-molecule microarray, 635 nm fluorescence (AID 1104).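 Further: score merges 667 nm emission intensity with spot signal to noise over triplicate slides.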 Particulars: EGFR binding, higher = more signal.
Chain of Epidermal growth factor receptor (Homo sapiens) (P00533 whole entry, looked up): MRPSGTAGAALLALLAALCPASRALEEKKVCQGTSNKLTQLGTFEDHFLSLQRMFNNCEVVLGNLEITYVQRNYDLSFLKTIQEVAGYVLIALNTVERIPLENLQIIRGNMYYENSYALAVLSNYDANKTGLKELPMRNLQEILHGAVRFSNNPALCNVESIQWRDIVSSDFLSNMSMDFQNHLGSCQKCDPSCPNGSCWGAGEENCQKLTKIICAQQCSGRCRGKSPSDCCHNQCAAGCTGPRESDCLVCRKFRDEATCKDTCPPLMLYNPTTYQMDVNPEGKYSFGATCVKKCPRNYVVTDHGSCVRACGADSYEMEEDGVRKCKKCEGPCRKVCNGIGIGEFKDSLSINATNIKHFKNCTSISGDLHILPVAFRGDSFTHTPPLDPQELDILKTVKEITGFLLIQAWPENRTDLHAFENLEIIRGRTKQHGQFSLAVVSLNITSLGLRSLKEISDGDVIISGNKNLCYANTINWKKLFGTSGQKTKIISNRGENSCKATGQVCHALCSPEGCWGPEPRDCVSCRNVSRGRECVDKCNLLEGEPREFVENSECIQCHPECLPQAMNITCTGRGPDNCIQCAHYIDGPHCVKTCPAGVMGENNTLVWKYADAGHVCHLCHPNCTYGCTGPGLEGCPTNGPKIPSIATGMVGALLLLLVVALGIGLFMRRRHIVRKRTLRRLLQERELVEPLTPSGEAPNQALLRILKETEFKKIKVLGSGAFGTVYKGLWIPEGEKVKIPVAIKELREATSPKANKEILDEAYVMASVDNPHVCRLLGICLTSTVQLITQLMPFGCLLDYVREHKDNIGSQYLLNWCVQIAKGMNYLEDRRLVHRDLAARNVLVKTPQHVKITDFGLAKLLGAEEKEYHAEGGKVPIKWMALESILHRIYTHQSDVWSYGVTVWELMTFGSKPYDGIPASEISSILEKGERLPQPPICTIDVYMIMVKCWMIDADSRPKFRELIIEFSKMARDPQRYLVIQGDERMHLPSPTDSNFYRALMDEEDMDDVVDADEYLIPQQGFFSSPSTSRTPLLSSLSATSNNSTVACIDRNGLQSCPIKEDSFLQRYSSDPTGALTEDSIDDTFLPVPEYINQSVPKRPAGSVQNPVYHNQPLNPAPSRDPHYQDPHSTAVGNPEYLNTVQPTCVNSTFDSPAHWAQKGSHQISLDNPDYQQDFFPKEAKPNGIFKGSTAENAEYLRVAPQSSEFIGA
Assay [8] concerns the target Follistatin-related protein 3 (Homo sapiens) (UniProt O95633). The assay is described as follows: FSTL3 binders on small-molecule microarrays, primary screen, biochemical, small-molecule microarray, 635 nm fluorescence (AID 1105).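 Further: score merges emission near 667 nm and signal to noise per printed spot across three slides.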 The note with it: FSTL3 binding, higher = more signal.
Assay [9] has as its target Dickkopf-related protein 1 (Homo sapiens) (UniProt O94907). The assay can be described thus: DKK1 binders on small-molecule microarrays, primary screen, biochemical, small-molecule microarray, 635 nm fluorescence scan (AID 1106).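 Further: score merges emission near 667 nm with signal to noise over three replicate slides.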 The note with it: DKK1 binding, higher = more signal.
Assay [10] concerns Inhibin beta A chain (activin A). The assay can be described thus: INHBA (activin A) binders on microarrays, primary screen, biochemical, small-molecule microarray, 635 nm fluorescence scan (AID 1107).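 Further: mouse activin A protein probed at 4.33 µg/mL on printed slides; score merges bound-protein fluorescence near 667 nm with spot signal-to-noise.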 The note with it: small-molecule microarray binding, higher = more signal.
Assay [11] concerns Human papillomavirus type 1a protein E7 (residues 44-93). The assay is described as follows: HPV1a E7 fragment binders on microarrays, primary screen, biochemical, small-molecule microarray, residues 44-93, 635 nm fluorescence (AID 1108).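 Further: E7 fragment applied at 1 µg/mL in TBST for 1 h at 4 C; score combines spot fluorescence with its signal to noise ratio.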 Particulars: small-molecule microarray binding, fluorescence 635 nm; higher = more signal.
Assay [12] can be described thus: modulators of HCV replicon luciferase signal, primary screen, HCV replication inhibitor project, Huh7 cells, luciferase reporter (AID 1109).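 Further: huh7 hepatoma cells harbouring a luciferase neomycin HCV replicon reporter; luciferase luminescence as measure of HCV replicon replication; test concentration not given here.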 The note with it: 48 h, higher = more signal. (In general: A replicon is a self-replicating genome or part of one, used to study replication in cells.)
Assay [13] has as its target Left-right determination factor 2 (Homo sapiens) (UniProt O00292). The assay can be described thus: LEFTY2 binders on small-molecule microarrays, primary screen, biochemical, small-molecule microarray, 635 nm fluorescence scan (AID 1110). Particulars: LEFTY2 binding, higher = more signal.
The target in assay [14] is Calmodulin-1 (Homo sapiens) (UniProt P0DP23). The assay can be described thus: CALM1 binders on microarrays, EGTA buffer, profiling panel, biochemical, small-molecule microarray, Cy5-labelled CALM1 (AID 1111).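 Further: labelled calmodulin applied in Tris saline Tween buffer holding calcium plus EGTA and DTT.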 The note with it: Cy5-CALM1 binding fluorescence, higher = more signal.
Assay [15] shares this target. The assay can be described thus: calcium-bound CALM1 binders on microarrays, profiling panel, artefact control for SMM control-protein annotation, biochemical, small-molecule microarray, Cy5-labelled CALM1, plus calcium (AID 1112).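 Further: score merges spot fluorescence with signal to noise from triplicate slides.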 Particulars: Cy5-CALM1 binding fluorescence, higher = more signal.
Assay [16] can be described thus: small-molecule microarray binders of probe aWnt5a, primary screen, biochemical, biotinylated probe, 635/667 nm fluorescence (AID 1113).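 Further: score merges 667 nm fluorescence intensity with signal-to-noise per printed feature.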 The note with it: higher = more signal.
Assay [17] can be described thus: small-molecule microarray binders of probe aShh, primary screen, biochemical, biotinylated probe, 635/667 nm fluorescence (AID 1114).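 Further: probe is biotin-labelled aShh protein from a stem cell growth factor screen; measures binding of labelled protein to compounds printed on the slide; score merges feature fluorescence at 667 nm with signal-to-noise.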 Particulars: higher = more signal.
Assay [18] in a line: small-molecule microarray binders of probe aNog, primary screen, biochemical, biotinylated probe, 635/667 nm fluorescence (AID 1115).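 Further: probe is biotinylated aNog protein used at 0.15 µg/mL for 1 h at 4 C; z-score combines 667 nm fluorescence of each spot with its signal to noise.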 Particulars: higher = more signal.
The target in assay [19] is Torsin-1A-interacting protein 1 (Homo sapiens) (UniProt Q5JTV8). The assay is described as follows: LAP1 binders from COS7 cell lysate, primary screen, small-molecule microarray, 635/667 nm fluorescence (AID 1116). Particulars: COS7-hLAP1 lysate binding, 635 nm fluorescence, higher = more signal.
Chain of Torsin-1A-interacting protein 1 (Homo sapiens) (Q5JTV8 whole entry, looked up): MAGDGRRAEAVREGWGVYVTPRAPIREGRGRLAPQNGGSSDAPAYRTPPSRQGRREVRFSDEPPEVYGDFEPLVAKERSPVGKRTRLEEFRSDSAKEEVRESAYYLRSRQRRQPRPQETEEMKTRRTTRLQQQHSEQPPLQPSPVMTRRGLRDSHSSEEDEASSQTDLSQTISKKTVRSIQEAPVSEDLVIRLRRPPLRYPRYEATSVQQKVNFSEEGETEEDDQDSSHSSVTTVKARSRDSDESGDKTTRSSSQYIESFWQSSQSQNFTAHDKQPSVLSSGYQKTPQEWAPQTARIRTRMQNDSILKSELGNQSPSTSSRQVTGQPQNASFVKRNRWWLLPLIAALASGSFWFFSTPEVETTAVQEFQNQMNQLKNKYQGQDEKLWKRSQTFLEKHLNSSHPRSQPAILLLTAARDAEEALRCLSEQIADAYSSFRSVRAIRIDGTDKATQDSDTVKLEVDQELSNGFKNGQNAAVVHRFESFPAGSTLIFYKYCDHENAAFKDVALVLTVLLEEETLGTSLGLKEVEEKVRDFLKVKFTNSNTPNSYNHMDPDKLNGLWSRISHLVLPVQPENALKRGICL
Assay [20] deals with Alpha-bungarotoxin (Bungarus multicinctus) (UniProt P60615). The assay is described as follows: alpha-bungarotoxin binders on microarray, profiling panel, artefact control for SMM control protein annotation, biochemical, small-molecule microarray, Alexa647 label, 635/667 nm fluorescence (AID 1117). The note with it: alpha-BTX-A647 binding fluorescence, higher = more signal.
Chain of Alpha-bungarotoxin (Bungarus multicinctus) (P60615 whole entry, looked up): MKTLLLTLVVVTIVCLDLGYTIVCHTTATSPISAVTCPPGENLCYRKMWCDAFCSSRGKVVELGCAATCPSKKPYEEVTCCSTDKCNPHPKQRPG

Drawing on PubChem BioAssay, this text covers composite z-score and z-score for six compounds.

Active and inactive are the calls of the source.

Chain of Dickkopf-related protein 1 (Homo sapiens) (O94907 whole entry, looked up): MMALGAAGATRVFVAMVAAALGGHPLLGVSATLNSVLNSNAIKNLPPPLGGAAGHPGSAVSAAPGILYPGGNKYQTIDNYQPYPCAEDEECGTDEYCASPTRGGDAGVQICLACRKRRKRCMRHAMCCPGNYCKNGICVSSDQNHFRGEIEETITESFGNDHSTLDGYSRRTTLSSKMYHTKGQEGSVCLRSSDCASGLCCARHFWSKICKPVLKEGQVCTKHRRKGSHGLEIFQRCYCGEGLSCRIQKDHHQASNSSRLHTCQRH
Chain of Follistatin-related protein 3 (Homo sapiens) (O95633 whole entry, looked up): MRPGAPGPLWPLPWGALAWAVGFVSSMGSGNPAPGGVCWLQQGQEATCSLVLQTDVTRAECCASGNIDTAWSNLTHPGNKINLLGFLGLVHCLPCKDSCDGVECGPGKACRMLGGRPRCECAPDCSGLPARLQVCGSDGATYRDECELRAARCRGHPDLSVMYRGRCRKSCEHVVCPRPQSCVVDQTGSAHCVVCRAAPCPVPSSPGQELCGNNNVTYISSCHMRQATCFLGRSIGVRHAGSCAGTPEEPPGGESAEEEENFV
Chain of Left-right determination factor 2 (Homo sapiens) (O00292 whole entry, looked up): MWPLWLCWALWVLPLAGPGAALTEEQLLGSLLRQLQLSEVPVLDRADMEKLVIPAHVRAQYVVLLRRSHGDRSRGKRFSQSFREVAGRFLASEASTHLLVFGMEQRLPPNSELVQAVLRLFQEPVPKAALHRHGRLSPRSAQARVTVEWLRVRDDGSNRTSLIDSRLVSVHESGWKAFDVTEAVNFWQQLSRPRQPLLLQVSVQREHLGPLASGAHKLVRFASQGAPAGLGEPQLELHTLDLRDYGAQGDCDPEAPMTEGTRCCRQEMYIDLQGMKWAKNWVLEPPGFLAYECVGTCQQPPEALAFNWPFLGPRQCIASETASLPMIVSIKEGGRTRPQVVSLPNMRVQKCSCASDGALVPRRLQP
Chain of Fibroblast growth factor 10 (Homo sapiens) (O15520 whole entry, looked up): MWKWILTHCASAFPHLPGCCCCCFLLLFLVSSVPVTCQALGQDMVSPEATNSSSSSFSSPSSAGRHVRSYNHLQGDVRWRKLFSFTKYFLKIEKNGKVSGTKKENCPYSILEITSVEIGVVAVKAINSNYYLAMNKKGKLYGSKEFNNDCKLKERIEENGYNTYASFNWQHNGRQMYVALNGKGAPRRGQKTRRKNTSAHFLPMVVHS

In the case of `[N-]=[N+]=NCc1ccccc1C[C@@]1(C(=O)NCc2ccccc2)N=C(c2ccc(OCCCO)cc2)O[C@@H]1c1ccccc1`, the composite z-score is 0.92 in assay [1]; 0.928 in assay [2]; 1.12 in [3]; 0.185 in assay [5]; 0.6 in assay [6]; -0.471 in [7]. Moreover, the composite z-score in [8] was -0.159; in assay [9], -0.373; in [10], 0.661; in assay [11] it was 0.212; in assay [13] it was -0.592; in [14], 1.43. Moreover, the composite z-score in assay [15] was 1.21; in assay [16] it was 0.0761; in assay [17], 0.0644; in [18] it was 0.868; in assay [19] it was 0.595; in assay [20] it was 0.732. For the same compound, the values for the z-score in [4] and in [12] were -1.4 (inactive) and -3.05, respectively.
`CC(C)C[C@@H]1NC(=O)[C@@]23C(=O)N[C@@H](Cc4ccccc4)C2[C@H](C)[C@@]2(C)O[C@H]2C3/C=C/CC/C=C/CNC(=O)[C@@H](C)NC1=O` (stereo not given in full): the composite z-score is 0.624 in assay [1]; -0.246 in [2]; -0.722 in assay [3]; 1.39 in assay [5]; 0.374 in assay [6]; 0.732 in assay [7]. The composite z-score was 1.07 in assay [8]; 0.81 in assay [9]; 1.29 in [10]; -0.211 in assay [11]; 0.575 in [13]; -0.643 in assay [14]. For the same compound, the composite z-score is -1.39 in [15]; -0.154 in [16]; -0.229 in [17]; 0.117 in assay [18]; -0.152 in assay [19]; -0.195 in assay [20]. The z-score in assay [4] is -0.585 (inactive); in assay [12], 0.42.
For `CC(C)(C)OC(=O)CC[C@@]1(C(=O)NCc2ccccc2)N=C(c2ccc(OCCCO)cc2)O[C@@H]1c1ccccc1CN=[N+]=[N-]`, the composite z-score came out at 1.08 in assay [1]; 1.06 in assay [2]; 0.997 in assay [3]; 1.16 in [5]; 1.3 in assay [6]; 0.0887 in [7]. Besides, the composite z-score in assay [8] was 0.622; in [9] it was 0.11; in [10], 0.664; in assay [11], -0.179; in assay [13] it was 0.0022; in [14] it was 1.61. The composite z-score is 0.605 in [15]; 0.164 in [16]; -0.0446 in assay [17]; 0.799 in [18]; 0.487 in assay [19]; 1.55 in assay [20]. Also, the results for the z-score in assay [4] and in assay [12] were 0.014 (inactive) and -2.28, respectively.
As to `C=CCNC(=O)[C@H]1[C@@H]2C(=O)O[C@@H](c3ccccc3)[C@@H](c3ccccc3)N2[C@@H](c2ccccc2OCCO)[C@]12C(=O)N(C(=O)OCCOC)c1ccc(C#CCCO)cc12`, the composite z-score in [1] came to 0.745; in assay [2], 1.73; in assay [3], 0.981; in assay [5], 1.35; in assay [6], 1.2; in [7] it was 0.843. Moreover, the composite z-score in assay [8] worked out at 1.24; in assay [9] it was 0.983; in assay [10], 1.01; in assay [11], 0.188; in assay [13] it was 1.06; in assay [14], 1.78. The composite z-score is 1.08 in assay [15]; 0.0722 in assay [16]; 0.715 in [17]; 1.23 in assay [18]; 0.985 in assay [19]; 0.581 in assay [20]. Besides, the z-score in assay [4] is -0.485 (inactive); in assay [12] it was -2.5.
Turning to `COc1ccc([Si](C)(C)[C@H]2[C@H](CC(=O)N(CCO)Cc3ccccc3)O[C@@]3(C(=O)N(Cc4ccc(N5CCC5=O)cc4)c4ccccc43)[C@@H]2C)cc1`, the composite z-score in assay [1] was 0.811; in [2] it was 0.0433; in assay [3] it was 0.4; in [5] it was -0.802; in assay [6], -0.39; in assay [7], -0.443. Also, the composite z-score in assay [8] is -0.155; in assay [9] it was 0.183; in [10], 0.577; in [11], -0.403; in [13], 0.271; in assay [14], 0.0311. Besides, the composite z-score in assay [15] is 0.705; in assay [16], -0.187; in assay [17], 0.0434; in assay [18], -0.231; in assay [19] it was 1.25; in assay [20] it was 1.33. The z-score in [4] was -0.439 (inactive); in assay [12], -3.87.
Regarding `C=C[C@H](OC)[C@@H](OC(=O)Nc1ccc(OC)cc1)c1ccc(OC)c(O)c1`, the composite z-score in [1] was 0.29; in assay [2] it was -0.387; in assay [3], 0.703; in assay [5] it was -0.971; in assay [6] it was -0.761; in assay [7], -1.91. Also, the composite z-score in [8] is -1.18; in assay [9], -1.61; in [10] it was -0.385; in assay [11], -1.51; in assay [13] it was -1.63; in [14] it was -1.07. In addition, the composite z-score in assay [15] was -0.137; in assay [16] it was -0.202; in assay [17], 0.0062; in assay [18] it was -0.358; in [19] it was -0.557; in assay [20], -2.08. Moreover, the figures for the z-score in assay [4] and in [12] were -1.48 (inactive) and 0.369, respectively.
